Screens (PubChem BioAssay)
p53ts 39C kill: kills p53ts cells at the nonpermissive temperature. H1299-p53A138V viability at 39C, ATP luminescence, 24 h. Potency, µM (top dose mostly 46.1 µM), for the others: at the highest dose activity change, negative = cell killing, usual class: cytotoxic. 1.5% of 130,000 active. AID 902; also: % is scaled to controls: 0 for no effect and ±100 for the full control effect; nearly all actives have a fitted effect of over 55% in size
p53ts 32C kill: p53ts cell cytotoxicity, permissive temperature | H1299-p53A138V at 32C, ATP luminescence viability, 24 h | Potency, µM (titrated, usually from 46.1 µM), for inactives: at the top dose activity change, negative = cytotoxicity, most hits filed as cytotoxic | 0.93% of 130,000 active | AID 924;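 also: 0% = DMSO and -100% = full killing by reference compound; nearly all actives have a fitted effect of over 55% in size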
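Cells: H1299 p53ts (A138V), 600/well, pre-incubated 16–30 h at 37C. Cpd up to 46 uM, 24 h, 32C. Readout: ATPlite luminescence, 20 min RT. Normalization: DMSO vs tamoxifen 100 uM. AC50 by Hill equation.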
Luciferase inh: blocks Photinus pyralis firefly luciferase activity; AID 411; Potency, µM (series often up to 57.1 µM), without a hit: at the highest dose activity change, negative = inhibition, usual class: inhibitors; purified firefly luciferase, luminescence, 8 min; 2.2% of 72,000 active; P08659; also: % is scaled to controls: 0 for no effect and ±100 for the full control effect; nearly all actives have a fitted effect of over 40% in size
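Here, luciferase activity is measured as luminescence following an 8 min room-temperature reaction at 10 uM ATP, pH 7.2. Every library sample is titrated.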
IkB sig inh: inhibitors of IkB signaling in ABC-DLBCL cells | 0.04% of 110,000 active | Potency, µM (top dose mostly 57.1 µM), for inactives: at the top dose IkBa stabilization activation | ABC-DLBCL IkBa-CBG/CBR dual luciferase ratio, 4 h; response scale: scaled: untreated 0%, proteasome inhibitor 100% | AID 445; active = well fitted curve in the direction sought with a large enough effect in the signal ratio, not every such curve was filed as active; inconclusive = small, poorly fitted or top-dose-only effect, or a change in a side signal; the % refers to the signal ratio;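 also: the direction sought is a rising ratio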
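Curves were fitted separately to fusion (green), unfused (red) and ratio luminescence, then classed by r2, magnitude and activity. Cells: OCI-Ly3, 4 h compound plus doxycycline at 37C; 10 uM MG-132 defined full response.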
Casp1 inh: blocks human caspase-1 allosterically or competitively; 0.03% of 75,000 active; AID 900; Caspase-1 enzyme, Ac-WEHD-AFC fluorogenic rate; P29466; Potency, µM (titrated, usually from 57.5 µM), for inactives: top-dose activity change, negative = inhibition, usual class: inhibitors;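 also: plate controls were vehicle for no effect and no substrate for full effect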
Caspase-7 inhib: caspase-7 (human) inhibition, allosteric or competitive | P55210 | recombinant caspase-7, Ac-DEVD-AFC fluorescence rate | Potency, µM (highest dose often 57.5 µM), without a hit: at the highest dose activity change, negative = inhibition, most hits filed as inhibitors | 0.02% of 75,000 active; active = well fitted inhibition curve with a large enough effect in the main read-out, with a control signal flat, not every such curve was filed as active; inconclusive = small, poorly fitted or top-dose-only effect, or a change in a side signal; also: % of control where 0% means no effect
Starred values were filed as active, the others as inactive; u = inconclusive; x = no result shown; ! = not confirmed by another sample; [ ] = remark or other dose. Sampled rows, rich in hits. Any-hit rate of the full collection: about 2.5%. Unless noted, calls follow the shape of the dose curve; as a rule, active = well fitted curve in the direction sought with a large enough effect; inconclusive = small, poorly fitted or top-dose-only effect, or another doubt; inactive = no such curve, though single readings can be large; an effect the other way counts as inactive or inconclusive. Potency is read from the fitted curve at half-maximal effect.

SMILES	p53ts 39C kill	p53ts 32C kill	Luciferase inh	IkB sig inh	Casp1 inh	Caspase-7 inhib
COc1ccc(C(=O)CN2C(=O)NC3(CCCc4ccccc43)C2=O)cc1OC (configuration not stated)	13%	0%	1%	1%	1%	1%
c1ccc2nc3c(nc2c1)[nH]c1ccccc13	u	u	16µM*	-4%	u	u
CCC(=O)Nc1cccc(-c2nnc(SCC(=O)NCc3ccco3)n2C)c1	x	x	1%[25.5 µM]	x	x	x
CCN1CCN(c2cc(C)c3cc(NC(=O)c4cc(Br)ccc4Cl)ccc3n2)CC1	13µM*	u	x	u	x	x
COc1cc(CNCC(C)C)c(Br)cc1OCC(=O)NCc1ccccc1	32%	-10%	x	x	x	x
CCCn1c(NCc2ccc3c(c2)OCO3)nc2ccccc21	-10%	-6%	x	x	-1%	0%
COc1cc(C2/C(=C(\O)c3ccc4c(c3)CC(C)O4)C(=O)C(=O)N2CCCn2ccnc2)ccc1O (configuration not stated)	2%	0%	4%	5%	-3%	-2%
O=C(Nc1cc(NC(=O)c2ccccc2)c(C(=O)O)cc1C(=O)O)c1ccccc1	5%	8%	x	x	1%	-1%
O=C(Nc1nc2c(s1)CCCC2)C1COc2ccccc2O1 (configuration not stated)	u	u	10µM*	u	-4%	-2%
O=C1C(c2ccncc2)=C(O)c2ccccc21	6.3µM*	3.2µM*	13µM*	u	1%	-1%
CSc1ccc2c(c1)[C@H](N1CCN(C)CC1)Cc1ccccc1S2	32µM*	25µM*!	-1%	u	-3%	-2%
CNCC[C@H](Oc1ccccc1C)c1ccccc1	13µM*	-18%	-1%	-6%	-2%	3%
CCN(CC)c1ccc(C(=O)Nc2cccc(F)c2)cc1	u	13µM*	10µM*	-1%	-11%	-9%
O=C(O)c1ccc2cc(-c3ccc(O)c(C45CC6CC(CC(C6)C4)C5)c3)ccc2c1	u	20µM*	x	x	-3%	-10%
Cn1nc(C(=O)Nc2ccccc2C#N)c2c1-c1ccccc1SC2	24%	8%	x	u	x	x
COc1ccc(Cn2nnnc2C(c2ccc(N(C)C)cc2)N2CCC(C)CC2)cc1 (configuration not stated)	-7%	-3%	1%	1%	u	-23%
Nn1c(Nc2ccccc2)nc2sc3c(c2c1=O)CCC3	-20%	-22%	20µM*	u	-6%	-5%
Clc1ccccc1C(c1nnnn1Cc1ccco1)N1CCN(Cc2ccco2)CC1 (configuration not stated)	-9%	6%	-1%	8%	-3%	-8%
CC1CCN(c2ccc(-c3cccc(NS(=O)(=O)c4ccc(F)cc4F)c3)nn2)CC1	13µM*	16µM*	x	u	x	x
Cc1ccc2cc3cc(C(=O)N(C)c4ccccc4C)oc3nc2c1	10µM*	u	x	-2%	x	x
CCOC(=O)N1CCN(C(=O)CN2C(=O)COc3ccc(C)cc32)CC1	-5%	-9%	-1%	2%	0%	2%
COCCn1c(C)cc(C(=O)COC(=O)c2ccc3ncsc3c2)c1C	5%	-7%	25µM*	5%	0%	2%
Nc1nnc(-c2cccnc2)s1	-1%	5%	1%	0%	-1%	0%
Clc1ccc(-c2nnn3c2nc(NCc2ccc4c(c2)OCO4)c2ccccc23)cc1	-21%	9%	x	u	x	x
COC(=O)C1=C(C)N=c2s/c(=C/c3ccoc3)c(=O)n2C1c1ccccc1 (configuration not stated)	6%	20%	-1%	3%	-11%	-14%
SMILES	p53ts 39C kill	p53ts 32C kill	Luciferase inh	IkB sig inh	Casp1 inh	Caspase-7 inhib
Cc1ccc(NC(=O)CC2SC(=O)N(c3ccccc3)C2=O)cc1 (configuration not stated)	5%	-12%	x	x	x	x
COCCn1c(C)cc(C(=O)CSc2nncn2-c2ccccc2)c1C	u	u	u	-1%	-3%	-6%
OC(COc1ccc(Cl)c2ccccc12)CN1CCN(c2ccccn2)CC1 (configuration not stated)	16µM*	u	-36%	u	-4%	-7%
CCC1(C)Cc2nc3sc(C(=O)O)c(N)c3cc2CO1 (configuration not stated)	20%	17%	-3%	0%	-13%	-15%
Cc1ccc(-c2cc(C(=O)N(Cc3ccccc3)Cc3ccco3)no2)cc1F	32%	-1%	x	u	x	x
O=c1cc(-c2ccccc2)oc2cc(O)c(O)cc12	2µM*	2.5µM*	x	x	x	u
O=C(NCCCn1ccnc1)c1cn(-c2ccccc2)nc1-c1ccccc1	-29%	u	13µM*	-1%	-1%	0%
O=c1oc2c3c4c(cc2cc1-c1nc2ccccc2[nH]1)CCCN4CCC3	u	u	2µM*	u	x	u
Cc1ccc(CNC(=O)c2cccc(Nc3nc4ccccc4n4nnnc34)c2)cc1	6.3µM*	u	x	u	x	x
Cc1cccc(-n2ncc3c(N4CCCC(C)C4)ncnc32)c1 (configuration not stated)	2.5µM*	4µM*	x	u	x	x
Cc1ccc(OCCSc2nc3ccc(NC(=O)c4cccs4)cc3s2)cc1	9%	-10%	x	-1%	x	x
COc1ccc(OC)c(C(c2nnnn2C2CCCC2)N2CCN(c3ccccc3F)CC2)c1 (configuration not stated)	7%	-1%	2%	4%	-2%	0%
O=S(=O)(c1ccc2c(c1)OCCO2)N1CCN(Cc2ccc3c(c2)OCO3)CC1	4%	5%	4%	4%	-3%	-1%
Nc1ccccc1-c1nc2ccccc2[nH]1	-29%	-24%	u	2%	-16%	-11%
COc1ccc(-c2nc3cc(NC(=O)c4cc5ccccc5o4)ccc3o2)cc1	3%	3%	x	-2%	x	x
Cc1nn(C(C)C(=O)NC2CCC(C)CC2)c(=O)c2c1sc1ccccc12 (configuration not stated)	10µM*	11µM*	x	u	x	x
O=C(N1CCOCC1)N1CCN(c2nc(-c3ccc(F)cc3)cs2)CC1	-30%	-25%	16µM*	-1%	-3%	0%
CCN1CCN(C(=O)Nc2ccc(Cc3ccc(NC(=O)N4CCN(CC)CC4)cc3)cc2)CC1	-10%	-27%	13µM*	2%	-4%	-1%
Nc1ccc(-c2cnc(-c3ccc(N)cc3)nc2)cc1	10µM*	10µM*	13µM*	u	-1%	1%
Cn1c(=O)c2cc(NC(=O)c3ccccc3Cl)c(=O)oc2n(C)c1=O	11%	-2%	3%	1%	-1%	-1%
COc1ccc(CCNS(=O)(=O)c2cc(-c3cc(C)no3)ccc2OC)cc1OC	1%	12%	x	-4%	x	x
CCOc1ccc2nc(N3CCCC(C(=O)NCCCOC)C3)sc2c1 (configuration not stated)	10µM*	u	x	-1%	x	x
